An excerpt weighted towards active compounds, which were near 3.7% of everything screened.
WRN helicase inh – blocks human WRN helicase. Q14191. WRN helicase unwinding, fluorescent forked duplex, kinetic. Potency, µM (top dose mostly 114 µM), hits mostly inhibitors. 360,000 compounds, 0.46% hits. AID 651768; also: nearly all actives have a fitted effect of over 55% in size
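Kinetic red-fluorescence monitoring (525/598 nm) tracks WRN helicase activity after 100 nM fluorophore-quencher forked duplex and 2 mM ATP are added to 20 nM enzyme pretreated 15 min at room temperature with compound.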
FEN1 inh – human FEN1 inhibition; Potency, µM (doses to about 114 µM), actives largely listed as inhibitors; 390,000 compounds, 0.35% hits; Recombinant FEN1 flap cleavage, fluorescence, 15 min; also: nearly all actives have a fitted effect of over 65% in size
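Quantitative HTS format: each compound was titrated, incubated with 10 nM nuclease for 15 min at room temperature, then challenged with flap substrate at 50 nM final. Signal change over 15 min gave concentration–effect curves.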
PI5P4Ka inh – PI5P4K alpha (human) kinase inhibition; P48426; PI5P4Kalpha enzyme, ADP-Glo luminescence, 60 min; hits give low values; max response, %; 330,000 compounds, 1.2% hits; AID 652105; active = max response of -50% or lower; inconclusive = between -30% and -50%; inactive = -30% or higher; also: value at the top dose of about 77 µM
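Quantitative HTS of the MLSMR library against PI5P4Kalpha with substrate. ATP added last at 5 microM final; room temperature, 60 minutes. Remaining ATP depleted, ADP converted and read as luminescence.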
PLK1 PBD block – PLK1 (human) polo-box domain binding inhibition | 360,000 compounds, 2.8% hits | P53350 | Potency, µM, usual class: inhibitors | AID 720504 | Plk1 PBD binding of FITC phosphopeptide, fluorescence polarization; also: series mostly up to about 57 µM; nearly all actives have a fitted effect of over 65% in size
TCR act – activates T cell receptor signaling; Potency, µM (doses to about 9.22 µM), hits mostly activators; 330,000 tested, under 10 active; primary human leukocytes, anti-CD3, IL-2 HTRF, 48 h
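Human primary leukocytes + a-CD3 beads + cpd, 48 hr; IL-2 in supernatant by HTRF (ex 320nm / em 665nm). No co-stimulatory signal supplied.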
VDR inhibitor – vitamin D3 receptor (human) inhibition. P11473. VDR-SRC2-3 peptide fluorescence polarization, 2 h. Potency, µM, actives largely listed as inhibitors. 400,000 compounds, 0.93% hits. AID 504847
Target sequence (P11473 whole entry, looked up): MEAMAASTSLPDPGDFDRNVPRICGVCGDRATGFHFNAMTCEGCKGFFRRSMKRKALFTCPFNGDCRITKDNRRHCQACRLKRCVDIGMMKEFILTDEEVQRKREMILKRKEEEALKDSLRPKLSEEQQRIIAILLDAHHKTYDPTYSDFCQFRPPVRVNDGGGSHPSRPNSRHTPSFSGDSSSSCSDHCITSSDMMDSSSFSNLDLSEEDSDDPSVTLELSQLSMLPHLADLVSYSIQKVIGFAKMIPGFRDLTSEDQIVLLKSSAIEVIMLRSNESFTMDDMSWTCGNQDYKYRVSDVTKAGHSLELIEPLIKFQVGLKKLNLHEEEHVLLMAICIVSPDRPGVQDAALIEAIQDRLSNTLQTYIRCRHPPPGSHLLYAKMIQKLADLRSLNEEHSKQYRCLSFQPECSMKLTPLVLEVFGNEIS
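Fluorescence polarization assay measuring small-molecule disruption of VDR binding to the coregulator peptide SRC2-3. Compounds were pin-transferred (23 nl) into the reagent mix and incubated 2 h at room temperature before reading.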
Hits are given with their value; ! = repeats disagree. Unless noted, calls follow the shape of the dose curve; as a rule, active = well fitted curve in the direction sought with a large enough effect; inconclusive = small, poorly fitted or top-dose-only effect, or another doubt; inactive = no such curve, though single readings can be large; an effect the other way counts as inactive or inconclusive.

`Cc1nc(SCC(=O)c2ccccc2)n[nH]1` gave WRN helicase inh inactive, FEN1 inh inactive, PI5P4Ka inh -53, PLK1 PBD block 27µM, TCR act inactive and VDR inhibitor 50µM.
CC(Oc1ccc(F)cc1)C(=O)Nc1cccc(-c2nn[nH]n2)c1 (configuration not stated) was read as WRN helicase inh inactive, FEN1 inh inactive, PI5P4Ka inh inactive, PLK1 PBD block 21.2µM, TCR act inactive and VDR inhibitor inconclusive.
`CCCN(CCC)C(=O)C1CCN(c2cc(C)nc3c(-c4ccc(Cl)cc4)c(C)nn23)CC1` gave FEN1 inh inactive and VDR inhibitor inactive.
For COc1ccc(-n2c(O)c(/C=N/NS(=O)(=O)c3cccc([N+](=O)[O-])c3)c3ccccc3c2=O)cc1OC the results were WRN helicase inh 14µM, FEN1 inh inactive, PI5P4Ka inh inactive, PLK1 PBD block inactive, TCR act inactive and VDR inhibitor inactive.
`C=C1C=C(C)n2ncc(C(=O)Nc3ccc(F)cc3F)c2N1` gave FEN1 inh inactive.
`Cc1ccccc1CN(C)CC(=O)Nc1cccc(S(=O)(=O)N(C)c2ccccc2)c1` gave WRN helicase inh inactive, FEN1 inh inactive, PI5P4Ka inh inactive, PLK1 PBD block 27µM, TCR act inactive and VDR inhibitor inactive.
O=S(=O)(c1ccccc1)c1nnn2c1nc(NCc1ccccc1)c1cc(Cl)ccc12 was read as FEN1 inh inactive and VDR inhibitor inactive.
O=C(CCC(=O)N1CCSc2ccccc21)NCc1ccccc1Cl was read as FEN1 inh inactive and VDR inhibitor inactive.
Screening CCOc1ccccc1/C=N/n1c(COc2ccccc2)n[nH]c1=S returned WRN helicase inh inactive, FEN1 inh inactive, PI5P4Ka inh inactive, PLK1 PBD block inconclusive, TCR act inactive and VDR inhibitor inactive.
For CNc1ccnc(-c2c(C)noc2C)n1 the results were VDR inhibitor inactive.
For O=C(Nc1cccc(NC(=O)c2ccccc2[N+](=O)[O-])n1)c1ccccc1[N+](=O)[O-] the results were WRN helicase inh inconclusive, FEN1 inh inactive, PI5P4Ka inh -55.3, PLK1 PBD block 2.67µM, TCR act inactive and VDR inhibitor inactive.
`O=C1c2ccccc2C(=O)N1/N=C/c1ccc(O)c(O)c1O` gave WRN helicase inh 8.9µM, FEN1 inh 11µM, PI5P4Ka inh -55, PLK1 PBD block 13µM, TCR act inactive and VDR inhibitor 79µM.
Screening O=C(NCSc1ccccc1)c1ccccc1 returned WRN helicase inh inactive, FEN1 inh inactive, PI5P4Ka inh inactive, PLK1 PBD block 24µM, TCR act inactive and VDR inhibitor inactive.
Screening CC[N+](CC)(CC)c1ccc(/C=C/c2ccc3ccccc3n2)cc1 returned FEN1 inh 40µM.
Screening COc1ccc(-c2nc3c(=O)n(C)c(=O)nc-3n(C)n2)cc1 returned FEN1 inh inactive and VDR inhibitor inactive.
For Cc1ccccc1Nc1cc(C(=O)NCC2CCCO2)c2ccccc2n1 (configuration not stated) the results were WRN helicase inh inactive, FEN1 inh inconclusive, PI5P4Ka inh inactive, PLK1 PBD block 11µM, TCR act inactive and VDR inhibitor inconclusive.
Screening NC(=O)NC(=O)COC(=O)CCCSc1nc2ccccc2s1 returned WRN helicase inh inactive, FEN1 inh inactive, PI5P4Ka inh inactive, PLK1 PBD block 21µM, TCR act inactive and VDR inhibitor inactive.
For COc1cc(-c2n[nH]c(=S)n2C(C)c2ccccc2)cc(OC)c1OC (configuration not stated) the results were WRN helicase inh inactive, FEN1 inh inactive, PI5P4Ka inh inactive, PLK1 PBD block inactive, TCR act inactive and VDR inhibitor inactive.
CCOC(=O)C1=C(C)N(CCCCCC(=O)O)C(=O)NC1c1ccccc1Cl (configuration not stated) was read as WRN helicase inh inactive, FEN1 inh inactive, PI5P4Ka inh inactive, PLK1 PBD block inactive, TCR act inactive and VDR inhibitor inactive.
Cc1ccc(NC(=S)Nc2ccc3[nH]c(=O)[nH]c3c2)cc1 was read as WRN helicase inh inactive, FEN1 inh inactive, PI5P4Ka inh inactive, PLK1 PBD block 19µM, TCR act inactive and VDR inhibitor inconclusive.
`CCOC(=O)c1c(C)oc2nc(C)nc(Nc3cc(C)ccc3OC)c12` gave FEN1 inh inactive and VDR inhibitor inactive.
For O=C(Cn1c(=O)n(Cc2ccco2)c(=O)c2oc3ccccc3c21)Nc1ccc(F)cc1F the results were FEN1 inh inactive and VDR inhibitor inactive.
`Cc1cccc(C)c1NC(=S)N/N=C1\CC2CC=CC12` (configuration not stated) gave WRN helicase inh inactive, FEN1 inh inactive, PI5P4Ka inh inactive, PLK1 PBD block 15µM, TCR act inactive and VDR inhibitor inconclusive.
Screening Cc1cccc(NC(=O)C2C(c3ccccc3)C2(Cl)Cl)c1 (configuration not stated) returned WRN helicase inh inactive, FEN1 inh inconclusive, PI5P4Ka inh inactive, PLK1 PBD block inactive, TCR act inactive and VDR inhibitor inactive.
`Cc1ccc(S(=O)(=O)NC(=O)O[C@@H]2C(=O)c3cc(Br)ccc3O[C@H]2c2ccc3c(c2)OCO3)cc1` gave VDR inhibitor inactive.
Screening CCCCC[C@H](O)/C=C/C=C\C/C=C\C=C\[C@@H](O)CCCC(=O)O returned VDR inhibitor inactive.
O=C(O)c1ccccc1C(=O)c1ccc(Sc2ccc(Cl)cc2)c([N+](=O)[O-])c1 was read as WRN helicase inh inactive, FEN1 inh inactive, PI5P4Ka inh inactive, PLK1 PBD block inconclusive, TCR act inactive and VDR inhibitor inactive.
`CS(=O)(=O)N1CCC(C(=O)N2CCN(c3ccccc3F)CC2)CC1` gave WRN helicase inh inactive, FEN1 inh inactive, PI5P4Ka inh inactive, PLK1 PBD block 19µM, TCR act inactive and VDR inhibitor inconclusive.
For COc1ccc(NC(=O)CN(C)CC(=O)NCCc2ccc(F)cc2)cc1 the results were WRN helicase inh inactive, FEN1 inh inactive, PI5P4Ka inh inactive, PLK1 PBD block inactive, TCR act inactive and VDR inhibitor inactive.
Screening O=C(CSc1nnc(-c2cccc(S(=O)(=O)N3CCCCC3)c2)o1)NCCC1=CCCCC1 returned WRN helicase inh inactive, FEN1 inh inactive, PI5P4Ka inh inactive, PLK1 PBD block 21.2µM, TCR act inactive and VDR inhibitor inactive.
For O=C(O)Cc1sc(-c2ccc(Cl)cc2)nc1-c1ccccc1 the results were WRN helicase inh inactive, FEN1 inh inactive, PI5P4Ka inh inactive, PLK1 PBD block 24µM and VDR inhibitor inconclusive.
C=C1C=C(C)n2ncc(C(=O)NCCCCCC)c2N1 was read as FEN1 inh inactive.
Nc1ccc(N2CCOCC2)c(Cl)c1 was read as WRN helicase inh inactive, FEN1 inh inactive, PI5P4Ka inh inactive, PLK1 PBD block 24µM, TCR act inactive and VDR inhibitor inactive.
For O=C(O)c1ccc(N/N=C/C2=Cc3ccccc3OC2)cc1 the results were WRN helicase inh inactive, FEN1 inh inactive, PI5P4Ka inh inactive, PLK1 PBD block 23.8µM, TCR act inactive and VDR inhibitor inactive.

Assay outcomes deposited in PubChem by National Center for Advancing Translational Sciences (NCATS).
